ATG4B inhibitor: ATG4B protease inhibitors, primary screen, biochemical, fluorescence, uHTS | Cysteine protease ATG4B (Homo sapiens), Q9Y4P1 | inhibition, % at 8.33 µM | ATG4B cleavage of LC3-PLA2, NBD-HPC fluorescence, 1 h | 340,000 tested, 0.51% active; in the data active means inhibition above about 40%
Target sequence (Q9Y4P1 whole entry, looked up): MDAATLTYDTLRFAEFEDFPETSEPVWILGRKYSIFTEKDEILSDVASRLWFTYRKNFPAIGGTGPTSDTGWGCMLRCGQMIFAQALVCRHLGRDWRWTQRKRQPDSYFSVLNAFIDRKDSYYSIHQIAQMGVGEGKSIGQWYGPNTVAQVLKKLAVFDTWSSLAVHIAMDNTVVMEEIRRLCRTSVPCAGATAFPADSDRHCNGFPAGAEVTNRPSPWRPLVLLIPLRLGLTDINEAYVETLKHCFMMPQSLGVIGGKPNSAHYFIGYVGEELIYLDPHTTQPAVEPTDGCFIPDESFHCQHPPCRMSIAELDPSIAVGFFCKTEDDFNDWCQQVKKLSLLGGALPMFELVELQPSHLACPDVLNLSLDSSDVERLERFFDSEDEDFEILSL
F508del corr: F508del CFTR correction, initial screen, CFBE line, single point; AID 720511, 2013; CFBE cells, YFP halide quenching; stimulated with forskolin plus potentiator P3; % fluorescence drop versus neutral controls; 350,000 tested, 0.36% active; activity (quench increase), % at 7.58 µM;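 active means mean added fluorescence quench of at least 8% versus neutral control, with both replicates also reaching 8%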;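 further: cells transiently co-express mutant CFTR-F508del with the halide-sensitive YFP; corrector assay measuring rescue of mutant channel to the surface after 24 h compound exposure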
CendR NRP1 mod: modulators of CendR peptide binding to NRP-1, primary screen, biochemical, fluorescence polarization, uHTS | AID 602438, 2012 | FAM-RPARPAR peptide binding to NRP-1 | Neuropilin-1 (Homo sapiens), O14786 | inhibition, % at 25 µM | 360,000 tested, 0.85% active;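 active means inhibition or corrected inhibition above about 18%, plus a signal ratio from 0.5 to 1.5, limit read from the data, passing the limit was not always enough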
MPTP inh: mitochondrial permeability transition pore inhibitors, primary screen, biochemical, isolated mouse mitochondria, absorbance | Ca2+ swelling absorbance, 30 min | inhibition, % at 10 µM | 360,000 tested, 1.4% active | AID 602449, 2012;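 active means inhibition of 50% or more, scaled per plate between neutral and stimulator controls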;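 further: 0% = DMSO wells given calcium and 100% = 1 mM EGTA wells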
SKN-1 inh: suppressors of acrylamide-induced Pgst-4::GFP reporter in worms, primary screen, SKN-1 inhibitor project, whole organism, uHTS, GFP/RFP fluorescence ratio, strain VP596 | C. elegans VP596 Pgst-4::GFP/RFP ratio, 24 h | inhibition, % at 21.8 µM | 360,000 tested, 0.49% active | AID 624304, 2012;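 active means interference check ratio from 0.5 to 1.5 plus GFP to RFP signal ratio inhibition reaching or exceeding a fixed threshold, cut at about 30% in these data, passing the limit was not always enough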
* hit, by the source's call; / = not tested or not shown; ! = repeats disagree. Most compounds without a hit are left out; they make up all but 2.7% or so of the library.

SMILES	ATG4B inhibitor	F508del corr	CendR NRP1 mod	MPTP inh	SKN-1 inh
O=C(Nc1ccccc1)c1nc[nH]c1C(=O)N1CCc2ccccc2C1	-2.8	2.0	5.2	-0.2	9.8
CCC1=C(OC(=O)N(CC)CC)N2C(=O)OC(=NCCOC)[C@]2(Cc2ccccc2)[C@H]2C1=CC[C@H]1C(=O)N(CC(=O)OC)C(=O)[C@H]12	-6.0	-8.5	35.2*	0.2	13.5
COc1cccc(-c2ccc([C@@H]3[C@@H](CO)N4C(=O)CN(C(=O)C5CCC5)C[C@H]34)cc2)c1	/	1.7	/	/	/
CCOc1ccc2c(c1)C(C)=CC(C)(C)N2S(=O)(=O)c1ccc(F)cc1	3.7	10.3*	-0.4	0.5	6.8
C[C@@H](NC(=O)C[C@@H]1C[C@@H]2c3cc(NC(=O)CN(C)C)ccc3O[C@@H]2[C@@H](CO)O1)c1ccccc1	/	-0.4	/	/	/
COc1ccc(S(=O)(=O)N2CC(C(=O)O)Oc3ccccc32)cc1 (stereo not drawn)	-1.2	-3.0	7.7	-0.4	30.9*
CC(=O)Nc1ccccc1C(=O)C(=O)O	0.6	/	26.0*	-4.6	-6.2
O=C(CSc1nnc(Cc2ccccc2)n1Cc1ccccc1)NCc1ccco1	-2.9	/	29.5*	-2.4	-4.2
CCCN(C)C[C@H]1Oc2cc(C#CC(C)C)ccc2S(=O)(=O)N([C@@H](C)CO)C[C@H]1C	/	1.9	/	/	/
O=C(CSc1nc2c(c(=O)n1-c1ccc(Br)cc1)SCC2)Nc1nccs1	57.2*	/	-8.3	-2.4	30.5
O=C(O)C1CCCC2CN3CCc4c([nH]c5ccccc45)C3C(O)C21 (stereo not drawn)	-0.5	0.5	13.7	0.5	37.2*
CC(C)(C)[S@](=O)N1Cc2cc(C(=O)NCCN3CCCC3)nc(-c3cccc(-c4cccc(C#N)c4)c3)c2[C@@H]1CCO	/	2.1	/	/	/
COc1ccccc1C1CC(c2cccc(NS(C)(=O)=O)c2)=NN1S(=O)(=O)c1ccccc1 (stereo not drawn)	-12.9	2.6	-215.0	1.1	36.8*
O=C(N[C@@H]1CC[C@@H](CCn2cc(C3CCCCC3)nn2)O[C@H]1CO)c1cccnc1	/	-2.1	/	/	/
CNC[C@H]1Oc2ccc(NC(=O)Cc3ccccc3)cc2C(=O)N([C@@H](C)CO)C[C@H]1C	/	7.8	/	/	/
O=C(CSc1nnc(Cn2c(=O)sc3ccccc32)n1-c1ccccc1)NCc1ccco1	-1.3	10.4*	-4.0	-1.4	-1.7
Clc1ccc(OCCCCCN2CCOCC2)cc1	-3.8	1.0	3.1	-1.2	39.5*
C=C1CCN([C@@H](CC(C)C)C(=O)NCc2ccccc2)S(=O)(=O)c2ccccc21	-12.4	1.9	26.8*	0.3	15.9
Cc1c(O)ccc2c(CN3CCN(Cc4ccccc4)CC3)cc(=O)oc12	4.0	-1.2	-1.6	0.6	25.9
CCCCC1=CC2=CC(=O)C(C)(OC(=O)CC)C(=O)C2=CN1CCOC (stereo not drawn)	3.6	/	-3.1	0.6	20.8
COc1cccc(CN(C)C[C@@H]2OCc3ccccc3-c3c(n(C)c4ccccc34)C(=O)N([C@@H](C)CO)C[C@@H]2C)c1	/	-0.1	/	/	/
O=c1oc2ccc3ccccc3c2cc1-c1nnc(-c2ccccc2)o1	-4.5	/	-22.4	0.6	52.1*
COc1ccc(-n2c(C)cc(C(=O)CSc3ccc(NC(C)=O)cc3)c2C)cc1	8.6	/	42.4*	2.1	-2.3
O=C(CCCCCn1c(=S)[nH]c2cc3c(cc2c1=O)OCO3)N1CCN(c2ccccc2)CC1	7.0	-2.3	-1.0	1.1	9.6
Clc1ccc(-c2csc(N/N=C/c3ccco3)n2)cc1	36.0	-0.2	4.6	8.4	90.7*
SMILES	ATG4B inhibitor	F508del corr	CendR NRP1 mod	MPTP inh	SKN-1 inh
Nc1ccc(C(=O)Nc2ccc(Nc3ccncc3)cc2)c([N+](=O)[O-])c1	/	2.3	26.7*	0.1	2.3
Cc1ccc(OCCC(=O)OCC(=O)c2c(N)n(CC(C)C)c(=O)n(C)c2=O)cc1	-52.0	-2.5	17.4*	-1.8	-0.1
CC1CCN(C(=O)c2nc[nH]c2C(=O)N2CCc3ccccc3C2)CC1	-4.8	0.0	28.8*	-0.7	7.4
CSc1ccc(C2Nc3ccccc3-c3cc(C)nn32)cc1 (stereo not drawn)	1.4	/	-9.0	11.9	43.8*
C[C@H](CO)N1C[C@H](C)[C@H](CN(C)C(=O)c2ccc3c(c2)OCO3)Oc2cc(C#Cc3ccccc3F)ccc2S1(=O)=O	/	8.8*	/	/	/
CC1=C/C(=C\C=C(C#N)C#N)N(C)c2ccccc21	0.6	10.2*	-120.9	12.0	74.4
CC(/C=C/c1ccc(O)cc1)=NNc1ccccc1	-4.8	17.6*	12.3	0.2	10.2
O=C(Nc1ccc(NC(=O)C2CC2)nc1)c1cnccn1	-13.5	0.8	19.0*	1.6	-3.7
COc1ccc(NC(=O)c2ccccc2[N+](=O)[O-])cc1	8.4	/	-7.2	-0.2	0.0
Nc1nnc(SCC(=O)N2CCN(c3cccc(Cl)c3)CC2)n1-c1ccccc1	-1.4	/	-13.7	2.3	38.4*
O=[N+]([O-])c1ccc(COc2ccc(CN3CCCCC3)cc2)cc1	/	-0.7	-3.6	2.2	39.7*
C/C(=N\Nc1ncc(Cl)cc1Cl)c1ccc(C#N)cc1	6.8	1.1	7.9	-0.4	-6.6
O=S(=O)(c1cccc2ccccc12)N1CCSC1	-2.3	/	30.1*	-1.2	0.9
S=c1[nH]nc(-c2ccco2)n1/N=C/c1c(Cl)cccc1Cl	8.6	0.5	-11.2	2.3	46.5*
CO[C@@H](CN(C)S(=O)(=O)c1cccc(Cl)c1)[C@H](C)CN(C(=O)Nc1ccccc1F)[C@H](C)CO	/	1.2	/	/	/
Cc1noc(C)c1NC(=O)N(C)C[C@H]1Oc2ccc(NC(=O)Cc3ccccc3)cc2C(=O)N([C@@H](C)CO)C[C@@H]1C	/	-0.8	/	/	/
CC(Oc1cccc(Cl)c1)C(=O)Nc1ccncc1 (stereo not drawn)	-3.5	-2.6	8.4	8.6	-12.0
COc1ccc(-c2ccc3c(c2)O[C@@H](CN(C)C(C)=O)[C@H](C)CN([C@H](C)CO)S3(=O)=O)cc1	/	-3.1	/	/	/
Cc1ccc(C)c(N2CCN(C(=O)c3cc4ccccn4n3)CC2)c1	-1.7	/	21.0*	-1.8	-34.0
COc1ccc(-c2nnc(-c3cc4c(ccc5ccccc54)oc3=O)o2)cc1	-13.8	/	-10.5	0.0	10.2
COc1ccc(C(C#N)=Cc2cc(OC)c(OC)c(OC)c2)cc1	/	-3.2	/	/	/
CCC(=O)N(C)C[C@@H]1Oc2ncc(C#Cc3ccccc3OC)cc2C(=O)N([C@H](C)CO)C[C@@H]1C	/	-1.3	/	/	/
CC(=O)N(C)C[C@H]1Oc2cc(C#Cc3ccccc3)ccc2S(=O)(=O)N([C@H](C)CO)C[C@@H]1C	/	0.3	/	/	/
N/C(=N\N=Cc1ccc2c(c1)OCO2)NN=Cc1ccc2c(c1)OCO2	-5.2	-2.0	-5.5	3.0	13.2
O=C(/C=C/Sc1ccccc1)c1ccccc1	-7.7	-0.8	4.2	0.5	81.1*

Compound activity: PubChem, several laboratories
